The panel holds about 83,000 compounds, 20% with a hit somewhere; the sample as a whole holds those more often.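 A percent growth of 40 corresponds to 60% growth inhibition; 0 means no net growth; -100 means all cells died. Active threshold: below 10.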 Unmarked numbers belong to inactive results. Calls of active or inactive are those of the source.

Test systems include NCI-H23 lung; NCI-H226 lung; NCI-H322M lung; HOP-62 NSCLC; NCI-H460 lung; HOP-92 NSCLC; NCI-H522 lung; A549/ATCC NSCLC; 786-0 renal; COLO 205 colon; DU-145 prostate; K-562 leukemia; MALME-3M melanoma; MDA-MB-231 breast; RXF 393 renal; SF-268 CNS; SF-295 CNS; SF-539 CNS; UACC-257 melanoma; M14 melanoma.
Test in all cases: NCI-60 one-dose screen, 48 h (100 = growth as untreated, 0 = no growth, -100 = all killed)
Holding throughout (settings): 10 µM unless noted

Take `O=C1c2cccnc2C(=O)c2c1c(C(=O)OCCCN1CCOCC1)c1ccccn21`: the growth with NCI-H23 lung is -32.1% (active); in the experiment with NCI-H226 lung, -6.42% (active); with NCI-H322M lung it was -51.5% (active); in the experiment on HOP-62 NSCLC, -25.6% (active); with NCI-H460 lung it was -60% (active); in the experiment on HOP-92 NSCLC, -20.6% (active). Further, the growth in the experiment with NCI-H522 lung is -75.1% (active); in the experiment on A549/ATCC NSCLC it was -25% (active); with 786-0 renal, -18.4% (active); in the experiment on COLO 205 colon it was -75.8% (active); in the experiment on DU-145 prostate, -84.2% (active); in the experiment on K-562 leukemia, -20.2% (active). For the same compound, the growth in the experiment on MALME-3M melanoma was -53.9% (active); in the experiment on MDA-MB-231 breast it was 14.1%; in the experiment on RXF 393 renal, 3.94% (active); in the experiment with SF-268 CNS, 5.83% (active); with SF-295 CNS, -4.43% (active); in the experiment on SF-539 CNS, -43.2% (active). Besides, the growth was -85.6% (active) in the experiment with UACC-257 melanoma and -81.2% (active) with M14 melanoma.

On to `CN(C)CCCN(CCC1CCCCC1)CCC1CCCCC1`, for which the growth with NCI-H23 lung was 66.4%; in the experiment with NCI-H226 lung it was 94.8%; in the experiment with NCI-H322M lung, 80.1%; with HOP-62 NSCLC, 64.3%; in the experiment with NCI-H460 lung, -2.63% (active); in the experiment on HOP-92 NSCLC it was 28.8%. Also, the growth in the experiment with NCI-H522 lung was 48.8%; with A549/ATCC NSCLC it was 52.5%; in the experiment on 786-0 renal, 56.2%; with COLO 205 colon it was -54.4% (active); in the experiment on DU-145 prostate, 80.9%; in the experiment with K-562 leukemia, 26%. Further, the growth in the experiment with MALME-3M melanoma is -79.4% (active); in the experiment on MDA-MB-231 breast, 19.4%; in the experiment with RXF 393 renal, 70.8%; in the experiment on SF-268 CNS, 75.2%; in the experiment on SF-295 CNS it was 69.4%; in the experiment with SF-539 CNS, 49.6%. In addition, the growth in the experiment with UACC-257 melanoma is -65.3% (active); with M14 melanoma, -97.2% (active).

Consider `CC/C(=C(/c1ccc(Cl)cc1)c1ccc(OCCN(CC)CC)cc1)c1ccc(OC)cc1`, for which the growth in the experiment on NCI-H23 lung is 48.7%; in the experiment on NCI-H226 lung, 80.5%; in the experiment on NCI-H322M lung it was 66.9%; in the experiment on HOP-62 NSCLC it was 89.2%; in the experiment with NCI-H460 lung, 16.6%; in the experiment on HOP-92 NSCLC it was 51.7%. The growth is 66.6% in the experiment on NCI-H522 lung; 48.8% with A549/ATCC NSCLC; 49.5% with 786-0 renal; 22.2% with COLO 205 colon; 74.4% in the experiment on DU-145 prostate; -18% (active) with K-562 leukemia. Besides, the growth in the experiment on MALME-3M melanoma was 68.2%; with MDA-MB-231 breast it was 71.8%; in the experiment with RXF 393 renal it was 45%; with SF-268 CNS, 79.3%; in the experiment on SF-295 CNS, 36.9%; with SF-539 CNS, 62.3%. Further, the growth is 64.9% in the experiment on UACC-257 melanoma and 34.5% with M14 melanoma.

With `CC1=NN(c2cccc(Cl)c2)C(=O)/C1=C\C=C\c1ccccc1`, the growth in the experiment on NCI-H23 lung was 26.3%; in the experiment on NCI-H226 lung, 3.87% (active); with NCI-H322M lung, 112%; with HOP-62 NSCLC it was 22.3%; in the experiment with NCI-H460 lung it was 101%; in the experiment with HOP-92 NSCLC, 101%. Besides, the growth in the experiment with NCI-H522 lung is 34.4%; in the experiment with A549/ATCC NSCLC, 94.5%; with 786-0 renal it was 35.5%; in the experiment with COLO 205 colon, 4.77% (active); in the experiment with DU-145 prostate, 112%; in the experiment with K-562 leukemia, 76.9%. Also, the growth is 116% in the experiment with MALME-3M melanoma; 13.7% in the experiment with MDA-MB-231 breast; -87.7% (active) with RXF 393 renal; 75.5% in the experiment on SF-268 CNS; 101% in the experiment with SF-295 CNS; 21.6% with SF-539 CNS. Moreover, the growth in the experiment with UACC-257 melanoma is 63.3%; with M14 melanoma it was 14.4%.

On to `CCOC(=O)C1=C(c2ccccc2)N=C2SC=C(c3cccc([N+](=O)[O-])c3)N2C1c1ccc(O)cc1` (stereo not given), for which the growth in the experiment on NCI-H23 lung is 96.5%; in the experiment on NCI-H226 lung, 96.8%; with NCI-H322M lung it was 96.3%; with HOP-62 NSCLC, 98.6%; in the experiment with NCI-H460 lung it was 101%; with HOP-92 NSCLC it was 90.1%. The growth was 93.8% in the experiment on NCI-H522 lung; 100% in the experiment on A549/ATCC NSCLC; 96.5% in the experiment on 786-0 renal; 116% in the experiment on COLO 205 colon; 102% with DU-145 prostate; 112% with K-562 leukemia. Moreover, the growth with MALME-3M melanoma is 96.7%; in the experiment on MDA-MB-231 breast, 93.2%; with RXF 393 renal, 89.1%; in the experiment on SF-268 CNS, 94.3%; in the experiment with SF-295 CNS, 101%; in the experiment on SF-539 CNS, 98.8%. The growth is 96.1% in the experiment on UACC-257 melanoma and 101% in the experiment on M14 melanoma.

On to `C=CCNc1ccc2c3c(cccc13)C(=O)N(CC=C)C2=O`, for which the growth is 96% in the experiment with NCI-H23 lung; 93.7% in the experiment with NCI-H226 lung; 102% in the experiment on NCI-H322M lung; 108% with HOP-62 NSCLC; 99.9% in the experiment on NCI-H460 lung; 49.6% in the experiment with HOP-92 NSCLC. Also, the growth with NCI-H522 lung was 99.4%; in the experiment with A549/ATCC NSCLC, 103%; with 786-0 renal, 101%; with COLO 205 colon, 110%; in the experiment with DU-145 prostate, 102%; in the experiment with K-562 leukemia, 96.7%. Also, the growth in the experiment on MALME-3M melanoma was 111%; with MDA-MB-231 breast, 88.9%; in the experiment with RXF 393 renal it was 99.7%; with SF-268 CNS it was 96.2%; with SF-295 CNS it was 106%; with SF-539 CNS, 93.7%. The figures for the growth in the experiment with UACC-257 melanoma and with M14 melanoma were 114% and 108%, respectively.

As to `CC(=O)c1ccc(Nc2nccc(-c3ccc(Cl)cc3)n2)cc1`, the growth in the experiment on NCI-H23 lung was 84.2%; in the experiment with NCI-H226 lung, 54%; with NCI-H322M lung, 100%; with HOP-62 NSCLC, 108%; with NCI-H460 lung it was 85.5%; in the experiment on HOP-92 NSCLC it was 109%. Also, the growth was 90.8% with NCI-H522 lung; 87% in the experiment with A549/ATCC NSCLC; 101% in the experiment on 786-0 renal; 105% in the experiment with COLO 205 colon; 102% in the experiment on DU-145 prostate; 83.9% in the experiment on K-562 leukemia. Moreover, the growth in the experiment with MALME-3M melanoma was 101%; with MDA-MB-231 breast it was 101%; in the experiment with RXF 393 renal, 103%; with SF-268 CNS, 93%; in the experiment on SF-295 CNS it was 101%; in the experiment with SF-539 CNS, 92.3%. Also, the values for the growth in the experiment on UACC-257 melanoma and in the experiment with M14 melanoma were 106% and 101%, respectively.

The record behind these values is PubChem BioAssay (NCI).
